NOD2-RIPK2 inh – NOD2-RIPK2 protein interaction inhibition; O43353; CHO BLA complementation NOD2-RIPK2, CCF4 ratio; inhibition, % at 4.98 µM; hit rate 0.38% among 360,000; AID 624267; in the data active means inhibition above about 21%;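 further: 0% = vehicle only and 100% = reference blocker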
Myeloid diff 2 – myeloid differentiation induction; ER-HoxA9 myeloid progenitors, lysozyme-GFP differentiation, flow cytometry; calls only at 10 µM; hit rate 1% among 360,000; AID 624256;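 active means normalized GFP-positive differentiation at or above the plate's own cutoff, the solvent-only control mean plus 3 SD; inconclusive means no clear call, values can overlap the other calls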;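 further: cells exposed to compound for four days before flow analysis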
TLR4-MyD88 BLA – blocks binding of human TLR4 to MyD88; O00206+Q99836; inhibition, % at 8.4 µM; HeLa CL3-4 TLR4/MyD88 BLA complementation, FRET ratio; hit rate 0.18% among 200,000; in the data active means inhibition above about 25%;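 further: 0% = vehicle and 100% = reference inhibitor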
Target sequence (O00206 whole entry, looked up): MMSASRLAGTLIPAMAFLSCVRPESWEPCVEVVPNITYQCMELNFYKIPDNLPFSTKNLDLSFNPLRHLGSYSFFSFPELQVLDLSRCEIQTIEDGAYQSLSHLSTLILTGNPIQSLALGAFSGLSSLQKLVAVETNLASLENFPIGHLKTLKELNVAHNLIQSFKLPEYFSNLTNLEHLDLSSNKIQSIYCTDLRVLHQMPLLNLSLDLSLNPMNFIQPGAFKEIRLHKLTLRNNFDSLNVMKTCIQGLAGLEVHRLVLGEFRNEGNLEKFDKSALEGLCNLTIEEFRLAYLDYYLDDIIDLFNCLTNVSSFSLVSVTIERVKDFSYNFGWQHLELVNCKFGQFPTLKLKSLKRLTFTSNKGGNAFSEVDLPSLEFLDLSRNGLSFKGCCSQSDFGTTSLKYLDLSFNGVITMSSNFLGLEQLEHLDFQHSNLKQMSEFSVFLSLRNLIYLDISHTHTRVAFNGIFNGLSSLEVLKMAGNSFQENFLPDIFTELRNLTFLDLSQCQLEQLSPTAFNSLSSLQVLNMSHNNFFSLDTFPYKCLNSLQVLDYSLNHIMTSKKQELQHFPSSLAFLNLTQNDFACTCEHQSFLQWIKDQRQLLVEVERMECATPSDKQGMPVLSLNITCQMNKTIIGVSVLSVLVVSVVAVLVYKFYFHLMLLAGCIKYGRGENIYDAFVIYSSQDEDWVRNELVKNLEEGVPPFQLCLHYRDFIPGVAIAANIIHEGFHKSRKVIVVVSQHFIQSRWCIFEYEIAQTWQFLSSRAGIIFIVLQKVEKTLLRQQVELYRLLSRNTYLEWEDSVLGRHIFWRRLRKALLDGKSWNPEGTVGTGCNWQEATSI
Target sequence (Q99836 whole entry, looked up): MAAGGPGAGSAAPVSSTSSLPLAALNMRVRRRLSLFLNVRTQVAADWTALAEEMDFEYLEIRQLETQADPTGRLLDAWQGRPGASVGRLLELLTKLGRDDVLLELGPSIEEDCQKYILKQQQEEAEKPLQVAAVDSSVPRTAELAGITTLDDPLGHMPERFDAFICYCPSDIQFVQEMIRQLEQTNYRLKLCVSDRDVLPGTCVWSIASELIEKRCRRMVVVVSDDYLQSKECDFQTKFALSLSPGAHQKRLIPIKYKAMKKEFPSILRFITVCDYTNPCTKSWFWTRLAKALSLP
ABCB6 inh 2 – human ABCB6 transporter inhibition; Q9NP58; K562-ABCB6 porphyrin accumulation, flow cytometry, 1 h; active compounds read low; fluorescence ratio to DMSO, % at 10 µM; hit rate 0.19% among 360,000; AID 602162;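 active means fluorescence ratio to DMSO below 75%, the collection mean minus 3 SD; inconclusive means too few cells collected in the well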;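 further: signal is porphyrin accumulated inside mitochondria; 100% equals median channel fluorescence of DMSO control wells; lower ratio means ABCB6 inhibition with less porphyrin fluorescence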
TLR9-MyD88 inh – inhibitors of human TLR9-MyD88 binding; AID 504734; inhibition, % at 4.98 µM; hit rate 0.21% among 340,000; CHO BLA complementation TLR9-MyD88, CCF4 FRET ratio;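 active means inhibition above the mean over all tested compounds plus 3 SD, cut at about 21% in these data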;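 further: 0% = DMSO only wells and 100% = clavulanate BLA inhibitor control wells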
Myeloid diff – myeloid differentiation induction | AID 651706 | hit rate 2% among 2,300 | shares compounds with Myeloid diff 2 | calls only | ER-HoxA9 myeloid progenitors, GFP/Mac1 double-positive flow;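 active means share of green or green-and-red cells above 9 and 9% in run 1 or 4 and 3% in run 2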
GFP autofluor – flagged as fluorescent in myeloid differentiation counter-screen. shares compounds with Myeloid diff 2. ER-HoxA9 myeloid progenitors, no estrogen, GFP autofluorescence flow cytometry; vehicle wells 0%, positive control 100%. fluorescence response, % (test concentration not listed). hit rate 7.4% among 2,300. AID 651707;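 active means over 5% cells positive for green fluorescent reporter, or over 2% positive for both it and APC stain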;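 further: range taken on the double positive population between DMSO and positive control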
Active calls of the source: *; i = inactive; ? = inconclusive; . = no result given; + = active, no number. The list is not random: actives were taken first. Their share in the collection is about 1.7%.

SMILES | NOD2-RIPK2 inh | Myeloid diff 2 | TLR4-MyD88 BLA | ABCB6 inh 2 | TLR9-MyD88 inh | Myeloid diff | GFP autofluor
COc1ccc(NC(=O)N(C)C[C@H]2Oc3ccc(NC(=O)C4CC4)cc3CC(=O)N([C@@H](C)CO)C[C@@H]2C)cc1 | 2.9 | i | . | 100.0 | 9.7 | . | .
CC(=O)Nc1ccc(S(=O)(=O)NCCSCc2c(Cl)cccc2Cl)cc1 | -9.4 | i | 0.6 | 84.0 | 1.4 | . | .
O=C(Nc1ccccc1N1CCOCC1)c1cccc2c(Br)cccc12 | -11.1 | + | . | 104.0 | -2.2 | i | 0.0
COCCN=C1N[C@@H](c2ccccc2)C(C(=O)OC)=C(C)N1Cc1ccccc1 | 2.4 | i | . | 102.0 | -0.8 | . | .
Cc1cc(C)nc(SCc2ccc(C(=O)N/N=C/c3ccccn3)cc2)n1 | -16.2 | i | -15.0 | 92.0 | 5.5 | i | 0.4
COc1cc(CNc2ccc3[nH]c(=O)[nH]c3c2)ccc1OCc1ccccc1 | 5.0 | i | . | 94.0 | -9.8 | . | .
CCCCN1CC(COCc2ccccc2)Oc2cccc(Oc3cc(C)c(C)c(C)c3)c2S1(=O)=O (centres undefined) | 4.6 | i | . | 95.0 | 5.7 | . | .
Cc1ccc(C)c(NC(=S)N(Cc2cccc(Br)c2)CC2CCC(C(=O)O)CC2)c1 (centres undefined) | -17.9 | i | -10.5 | 88.0 | -6.1 | . | .
CC(=O)c1sc(NC(=O)CN2C(=O)C3CC=CCC3C2=O)nc1-c1ccccc1 (centres undefined) | -4.0 | . | . | 96.0 | 6.1 | . | .
CSc1nnc(N2C(=O)C(O)=C(C(=O)c3ccc(C)o3)C2c2ccc(C)cc2)s1 (centres undefined) | 2.2 | + | . | 106.0 | -6.5 | i | 0.0
Cc1cc(C)c2c(N)c3ccccc3nc2n1 | 2.9 | i | -10.3 | 107.0 | -6.4 | . | .
COC(=O)c1ccc(NC(=O)Nc2ccccc2C)cc1 | -6.8 | i | -7.4 | 98.0 | -5.5 | i | 0.6
COc1ccccc1Cc1c(-c2cccc(Cl)c2)nc2ccc(Br)cn12 | -9.6 | + | . | 105.0 | . | i | 41.0*
COC(=O)C1CCCN1C(=O)c1cccs1 (centres undefined) | -8.8 | + | 23.2 | 92.0 | 9.0 | i | 0.3
CC(C)CCNC(=O)CO/N=C/c1ccccc1OC(F)F | -0.5 | i | 5.3 | 96.0 | 8.6 | . | .
CC(=O)Nc1ccc(S(=O)(=O)NCCC(=O)OCc2csc(CC(=O)Nc3ccccc3C)n2)cc1 | -0.4 | i | . | 97.0 | 2.2 | . | .
O=C(C1CCCCC1)N1CCC(c2nc3c(nnn3Cc3ccccc3Cl)c(=O)[nH]2)CC1 | -6.3 | i | . | 100.0 | -4.7 | . | .
COc1ccc(Nc2nnc(SCc3cn4c(C)cccc4n3)s2)cc1 | -0.4 | + | -14.6 | 97.0 | 0.3 | i | 0.0
COc1ccc(CN2CCC[C@]3(N[C@H](c4ccc(C)cc4)[C@@H]4C(=O)N(Cc5ccccc5)C(=O)[C@@H]43)C2=O)cc1 | 1.6 | i | . | 98.0 | 1.2 | i | 0.0
O=C(c1cccs1)N1CCCC(c2nc3c(nnn3Cc3ccccc3Cl)c(=O)[nH]2)C1 (centres undefined) | 2.8 | i | . | 96.0 | -6.4 | . | .
O=C(CNC(=O)OCc1ccccc1)NC1CCCCCCC1 | -15.7 | + | -6.6 | 99.0 | -6.1 | i | 0.0
Cc1ccc(C)c(S(=O)(=O)N2CCCC2CNC(=O)C(=O)NCCc2ccco2)c1 (centres undefined) | -1.3 | i | . | 97.0 | -10.0 | . | .
O=C(Cc1n[nH]c(=O)c2ccccc12)OCC(=O)c1ccccc1 | -2.5 | i | . | 82.0 | -0.9 | . | .
COc1ccc(CN(C(=O)CN2C(=O)COc3ccccc32)C2CCCC2)c(OC)c1 | -10.1 | i | -1.6 | 98.0 | 0.0 | i | 0.2
CC1(C)OC(=O)N(CCc2ccccc2)C1(C)O (centres undefined) | -2.5 | i | 3.0 | 101.0 | -1.3 | i | 0.0
SMILES | NOD2-RIPK2 inh | Myeloid diff 2 | TLR4-MyD88 BLA | ABCB6 inh 2 | TLR9-MyD88 inh | Myeloid diff | GFP autofluor
COc1ccc(-n2c(COc3ccc(C)cc3)nnc2SCC(=O)O)cc1 | 10.1 | i | . | 90.0 | 1.8 | . | .
Cc1ccc(-c2nn(-c3ccccc3)cc2C(=O)O)o1 | . | . | 1.8 | . | . | . | .
N#CC1=C(N)Oc2n[nH]c(-c3ccccc3)c2C12C(=O)Nc1ccccc12 (centres undefined) | 10.4 | i | 5.9 | 97.0 | -8.0 | i | 0.0
CC1(C)C(=O)Nc2ccccc2N1C(=O)COc1ccccc1C#N | -8.0 | ? | . | 95.0 | 1.8 | . | .
COCCNC(=O)C1(C)CCCN(C(=O)c2ccccc2C(F)(F)F)C1 (centres undefined) | 2.4 | i | . | 99.0 | . | . | .
COc1ccc(Cc2nnc(NC(=O)CSc3ccccc3)s2)cc1OC | 2.3 | i | -7.7 | 100.0 | 1.1 | . | .
C=CCc1cc(Cl)ccc1OCCCn1ccnc1 | -2.8 | i | . | 99.0 | -7.7 | . | .
COC(=O)CCC(=O)NC(=S)Nc1cc(Cl)ccc1Cl | 1.6 | i | 14.4 | 103.0 | -6.1 | . | .
Cc1cccc(N2CCN(C(=S)NCCc3ccccc3)CC2)c1C | -4.7 | + | -6.9 | 100.0 | 1.3 | i | 0.0
CC(/C=C1\SC(=S)N(CC(=O)N2CCN(c3ccccc3)CC2)C1=O)=C\c1ccccc1 | -1.3 | i | 2.2 | 99.0 | -21.1 | . | .
O=C(Cc1ccccc1)N1CCN(S(=O)(=O)c2cccc([N+](=O)[O-])c2)CC1 | -17.2 | i | 13.8 | 92.0 | 9.7 | . | .
O=C(NNC(=O)C12CC3CC(CC(C3)C1)C2)c1ccccc1[N+](=O)[O-] | -4.4 | i | . | 103.0 | 3.6 | i | 0.0
Cc1cccc(NS(=O)(=O)c2cccc(C(=O)N3CCN(C/C=C/c4ccccc4)CC3)c2)c1 | 0.6 | i | . | 100.0 | -11.2 | . | .
COc1ccc(-n2c(SCC(=O)Nc3cc(C)on3)nc3ccccc3c2=O)cc1Cl | -0.3 | i | 5.0 | 102.0 | 3.3 | i | 0.0
CCOC(=O)c1cc(C(=O)OCC)c2cc(Br)ccc2n1 | -2.1 | + | 12.3 | 98.0 | -2.3 | i | 0.0
CCn1c(SCc2ccccc2)nnc1-c1cccnc1 | -5.1 | i | 11.8 | 99.0 | -6.3 | . | .
COCC[N+]1(C)CCCCC1 | -8.3 | i | -19.4 | 94.0 | -14.7 | . | .
C[C@H](O)[C@@H]1CN2CCc3c([nH]c4ccccc34)[C@@H]2C[C@@H]1N(C)C(=S)NCCc1ccccc1 | 7.5 | + | . | i | . | i | 2.2
O=C(CCCC(=O)c1ccccc1)NCc1ccccc1 | -14.8 | i | . | 102.0 | -17.4 | . | .
CC(C)OCC(O)CN1CCNCC1 (centres undefined) | -8.6 | i | -3.1 | 90.0 | 2.7 | . | .
CC(C)n1c(SCC(=O)N2c3ccccc3CCc3ccccc32)nc2c1c(=O)n(C)c(=O)n2C | . | . | 0.1 | . | . | . | .
OCC1OC(c2ccc(O)cc2O)C(O)C1O (centres undefined) | -10.1 | i | . | 98.0 | . | . | .
CC(C)CCNC(=O)C(Cc1ccccc1)NS(=O)(=O)c1ccc2c(c1)c(=O)n(C)c(=O)n2C (centres undefined) | -10.9 | + | 5.4 | 104.0 | -13.3 | i | 0.0
